# Test results from PubChem BioAssay.
# Records with an inconclusive call do not appear. Activity calls are given as the source filed them. Cut-off not given; nearly all actives show AC50 up to about 26 µM.
# Experiment: viability loss in pontine glioma line – cell-based, SU-DIPG-XVII, MIPE5.0, CellTiter-Glo, qHTS, dose response (AID 1347060);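 on AC50: cells exposed to compound for 48 hours before viability readout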
# Settings: CellTiter-Glo ATP luminescence
Structure (SMILES),AC50,outcome
N#CCNC(=O)c1ccc(-c2ccnc(Nc3ccc(N4CCOCC4)cc3)n2)cc1,16.6 µM (active),–
COc1ccc2c(c1)CC[C@@H]1[C@@H]2CC[C@]2(C)[C@@H](NCCCCCCN3C(=O)C=CC3=O)CC[C@@H]12,–,inactive
CC1(C)CCC2=C(O1)c1ccccc1C(=O)C2=O,11.8 µM (active),–
CNC(=O)c1c(-c2ccc(F)cc2)oc2cc(N(CCO)S(C)(=O)=O)c(C3CC3)cc12,–,inactive
Cc1ncc(-c2ccnc(Nc3ccc(S(C)(=O)=O)cc3)n2)n1C(C)C,5.25 µM (active),–
CCOc1cc(/C=C2/C(=O)N(c3ccccc3)N=C2C)cc(Cl)c1OCC(=O)OC,–,inactive
C#CCN(C)CC1=Cc2ccccc2Oc2ccccc21,–,inactive
Nc1nc(Nc2ccc(S(N)(=O)=O)cc2)nn1C(=O)c1c(F)cccc1F,6.61 µM (active),–
C/C(O)=C(\C#N)C(=O)Nc1ccc(C(F)(F)F)cc1,–,inactive
O=C(Nc1ccccc1-c1cn2c(CN3CCNCC3)csc2n1)c1cnc2ccccc2n1,9.34 µM (active),–
CNC(=O)c1cccc(-c2ccc3c(N4CCOC[C@@H]4C)nc(N4CCOC[C@@H]4C)nc3n2)c1,1.32 µM (active),–
C[C@H]1[C@H](O)O[C@@H]2O[C@@]3(C)CC[C@H]4[C@H](C)CC[C@@H]1[C@@]24OO3,2.95 µM (active),–
COc1cc(C(C)C)c(Oc2cnc(NC(CO)CO)nc2N)cc1I,–,inactive
O[C@@H](COc1cccc2ncccc12)CN1CCN(C2c3ccccc3[C@@H]3[C@H](c4ccccc42)C3(F)F)CC1 (some centres undefined),20.9 µM (active),–
